# Results filed as inconclusive are left out. Activity calls are given as the source filed them. Rule for the calls, unless noted: active = hit-call score of the fitted dose curve at least 0.9, where 1 is the maximum; inactive = score below 0.9.
# What was measured:
# [1] = read-out: Interleukin-8 (IL8), CXCL8 (gene 3576); experiment: BSK_SAg_IL8: BioMAP Diversity Plus: SAg Assay for Interleukin-8 (IL8) Biomarker Activity (AID 2283094); details: primary human HUVEC with PBMC; actives raise or lower the signal
# Outline: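 Chemicals were dosed onto a human endothelial–PBMC co-culture, and IL-8 was quantified by ELISA after 24 h. Both increases and decreases were fitted relative to DMSO.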
# [2] = BSK_SAg_Proliferation: Cell Proliferation Assessment in the BioMAP Diversity Plus: SAg Assay (AID 2283095); details: primary human HUVEC with PBMC;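 note: relative cell number as total protein by SRB absorbance in sub-confluent culture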
# Outline: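 Absorbance of sulforhodamine B at 560 nm reports total protein in a human vascular endothelial/PBMC co-culture after 96 h chemical exposure. Gain or loss of signal is fitted in both directions against DMSO.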
# [3] = BSK_SAg_SRB: Viability Assessment in the BioMAP Diversity Plus: SAg Assay (AID 2283096); details: primary human HUVEC with PBMC;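 note: cells read one day after compound addition; hits may be either gain or loss of signal compared with DMSO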
# Outline: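 Compounds were added to a human vascular co-culture of umbilical vein endothelium and PBMC. After 24 h, parallel cultures were fixed with 10% TCA, stained with 0.1% sulforhodamine B and read at 560 nm. Gain or loss of signal was fitted relative to DMSO.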
# [4] = target: human CYP2B6, CYP2B6 (gene 1555) (UniProt P20813); experiment: NVS_ADME_hCYP2B6: NovaScreen (NVS) CYP450-related Enzyme Activity (ADME) Assay for human CYP2B6 (AID 2283101; active = hit-call score of the fitted dose curve at least 0.9, where 1 is the maximum)
# Sequence of human CYP2B6, CYP2B6 (gene 1555) (P20813 whole entry, looked up): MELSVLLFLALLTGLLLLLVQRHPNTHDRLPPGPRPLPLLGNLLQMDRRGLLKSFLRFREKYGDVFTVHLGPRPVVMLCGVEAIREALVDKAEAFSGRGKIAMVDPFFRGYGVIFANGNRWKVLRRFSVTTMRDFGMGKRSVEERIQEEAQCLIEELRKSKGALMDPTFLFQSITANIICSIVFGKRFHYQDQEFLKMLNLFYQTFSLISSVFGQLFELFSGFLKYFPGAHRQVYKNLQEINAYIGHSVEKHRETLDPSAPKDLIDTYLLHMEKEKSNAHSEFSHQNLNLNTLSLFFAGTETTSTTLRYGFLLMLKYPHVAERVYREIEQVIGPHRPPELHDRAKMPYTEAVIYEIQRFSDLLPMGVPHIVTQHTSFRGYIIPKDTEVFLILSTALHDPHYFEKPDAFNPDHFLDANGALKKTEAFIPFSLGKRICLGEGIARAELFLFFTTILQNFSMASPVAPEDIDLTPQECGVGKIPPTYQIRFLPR
# Outline: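 Recombinant human CYP2B6 with fluorogenic substrate, read by fluorescence intensity 1 h after dosing. Primary screen in duplicate at 10 uM, actives followed in concentration series; signal loss relative to acetonitrile control.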
# [5] = target: human CYP2A6, CYP2A6 (gene 1548) (UniProt P11509); experiment: NVS_ADME_hCYP2A6: NovaScreen (NVS) CYP450-related Enzyme Activity (ADME) Assay for human CYP2A6 (AID 2283099; active = hit-call score of the fitted dose curve at least 0.9, where 1 is the maximum)
# Sequence of human CYP2A6, CYP2A6 (gene 1548) (P11509 whole entry, looked up): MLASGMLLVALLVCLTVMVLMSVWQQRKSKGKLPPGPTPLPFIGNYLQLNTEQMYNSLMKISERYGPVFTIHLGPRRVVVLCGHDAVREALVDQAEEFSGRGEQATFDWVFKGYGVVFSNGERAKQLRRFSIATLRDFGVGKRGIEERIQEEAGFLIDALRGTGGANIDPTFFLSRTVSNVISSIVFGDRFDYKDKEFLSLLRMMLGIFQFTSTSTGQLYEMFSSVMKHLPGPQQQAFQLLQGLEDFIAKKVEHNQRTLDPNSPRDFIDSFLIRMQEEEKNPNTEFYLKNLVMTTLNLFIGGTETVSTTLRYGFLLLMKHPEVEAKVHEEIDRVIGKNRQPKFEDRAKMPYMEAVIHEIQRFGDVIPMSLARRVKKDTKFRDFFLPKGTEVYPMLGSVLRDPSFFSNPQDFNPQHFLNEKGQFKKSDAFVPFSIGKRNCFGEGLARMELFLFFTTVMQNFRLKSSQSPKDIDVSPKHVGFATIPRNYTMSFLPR
# Outline: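 Loss of fluorescence signal relative to acetonitrile vehicle reported CYP2A6 inhibition in a cell-free system using insect-cell-derived enzyme. Readings were taken at 0.5 h; top concentration in follow-up dose series was 20 uM.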
# [6] = target: human CYP1A2, CYP1A2 (gene 1544) (UniProt P05177); experiment: NVS_ADME_hCYP1A2: NovaScreen (NVS) CYP450-related Enzyme Activity (ADME) Assay for human CYP1A2 (AID 2283102; active = hit-call score of the fitted dose curve at least 0.9, where 1 is the maximum;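 for AC50: fluorescence from turnover of a fluorogenic substrate by recombinant insect-cell CYP1A2; potency for inhibition since loss of fluorescence marks reduced CYP1A2 activity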)
# Sequence of human CYP1A2, CYP1A2 (gene 1544) (P05177 whole entry, looked up): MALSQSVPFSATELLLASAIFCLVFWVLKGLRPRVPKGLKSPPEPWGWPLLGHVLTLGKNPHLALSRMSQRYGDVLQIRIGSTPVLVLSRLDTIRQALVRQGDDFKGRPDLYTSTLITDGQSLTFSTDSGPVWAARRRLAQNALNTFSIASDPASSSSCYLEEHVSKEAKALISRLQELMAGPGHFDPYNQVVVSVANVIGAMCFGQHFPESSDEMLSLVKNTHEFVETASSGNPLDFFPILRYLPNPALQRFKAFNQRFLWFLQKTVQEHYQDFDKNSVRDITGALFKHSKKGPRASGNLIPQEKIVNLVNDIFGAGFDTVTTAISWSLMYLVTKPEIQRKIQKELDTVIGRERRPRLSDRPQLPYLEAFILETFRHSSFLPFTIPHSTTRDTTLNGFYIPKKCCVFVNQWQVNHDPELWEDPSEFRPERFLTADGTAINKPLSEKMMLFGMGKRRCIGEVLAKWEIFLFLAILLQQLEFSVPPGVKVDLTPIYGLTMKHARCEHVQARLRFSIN
# Outline: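 Inhibition scored as decrease in fluorescent product versus acetonitrile negative control. Enzyme: insect-cell recombinant human CYP1A2, substrate-specific, cell-free. Reading at 0.5 h; 10 uM duplicate initial screen with positive and negative controls on every plate.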
# [7] = target: human CYP2C9, CYP2C9 (gene 1559) (UniProt P11712); experiment: NVS_ADME_hCYP2C9: NovaScreen (NVS) CYP450-related Enzyme Activity (ADME) Assay for human CYP2C9 (AID 2283108; active = hit-call score of the fitted dose curve at least 0.9, where 1 is the maximum)
# Sequence of human CYP2C9, CYP2C9 (gene 1559) (P11712 whole entry, looked up): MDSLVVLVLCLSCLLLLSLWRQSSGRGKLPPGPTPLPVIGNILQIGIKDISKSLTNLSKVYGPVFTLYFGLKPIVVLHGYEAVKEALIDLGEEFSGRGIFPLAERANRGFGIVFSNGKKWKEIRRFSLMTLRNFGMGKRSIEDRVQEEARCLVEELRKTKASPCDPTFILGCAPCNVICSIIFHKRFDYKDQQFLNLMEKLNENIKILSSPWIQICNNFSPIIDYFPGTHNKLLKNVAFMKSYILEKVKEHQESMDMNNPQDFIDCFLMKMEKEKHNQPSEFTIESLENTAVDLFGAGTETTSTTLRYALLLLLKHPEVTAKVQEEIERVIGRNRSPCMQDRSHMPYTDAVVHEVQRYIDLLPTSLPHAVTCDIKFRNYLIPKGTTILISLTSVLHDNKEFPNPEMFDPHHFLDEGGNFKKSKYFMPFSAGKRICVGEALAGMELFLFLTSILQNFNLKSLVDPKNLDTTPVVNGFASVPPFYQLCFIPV
# Outline: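 Recombinant human CYP2C9 expressed in SF9 cells, fluorogenic substrate, fluorescence read 0.75 h after dosing. Chemicals first run in duplicate at 10 uM, with actives followed in concentration series; loss of signal versus acetonitrile baseline.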
# [8] = target: Cytochrome P450 3A4 (Homo sapiens) (UniProt P08684); experiment: NVS_ADME_hCYP3A4: NovaScreen (NVS) CYP450-related Enzyme Activity (ADME) Assay for human CYP3A4 (AID 2283110; active = hit-call score of the fitted dose curve at least 0.9, where 1 is the maximum)
# Sequence of Cytochrome P450 3A4 (Homo sapiens) (P08684 whole entry, looked up): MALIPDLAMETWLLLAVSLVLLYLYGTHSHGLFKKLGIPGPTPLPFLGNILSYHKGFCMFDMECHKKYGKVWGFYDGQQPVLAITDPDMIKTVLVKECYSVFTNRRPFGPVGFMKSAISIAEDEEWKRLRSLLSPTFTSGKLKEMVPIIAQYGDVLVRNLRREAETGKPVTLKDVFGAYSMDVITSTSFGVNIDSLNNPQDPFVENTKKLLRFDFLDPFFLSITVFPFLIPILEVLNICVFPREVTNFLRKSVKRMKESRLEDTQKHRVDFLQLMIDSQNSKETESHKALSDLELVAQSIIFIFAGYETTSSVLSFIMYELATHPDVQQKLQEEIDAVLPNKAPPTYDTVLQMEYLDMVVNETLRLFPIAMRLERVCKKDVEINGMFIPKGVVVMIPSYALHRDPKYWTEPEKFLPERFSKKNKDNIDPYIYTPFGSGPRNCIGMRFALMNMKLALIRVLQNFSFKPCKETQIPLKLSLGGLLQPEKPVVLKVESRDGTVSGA
# Outline: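 Recombinant CYP3A4 from insect cells, fluorescence enzyme read-out, 0.33 h after chemical addition. Acetonitrile = negative control/baseline. Primary HTS: 10 uM in duplicate; actives re-tested in concentration series.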
# [9] = target: human CYP2D6, CYP2D6 (gene 1565) (UniProt P10635); experiment: NVS_ADME_hCYP2D6: NovaScreen (NVS) CYP450-related Enzyme Activity (ADME) Assay for human CYP2D6 (AID 2283107; active = hit-call score of the fitted dose curve at least 0.9, where 1 is the maximum)
# Sequence of human CYP2D6, CYP2D6 (gene 1565) (P10635 whole entry, looked up): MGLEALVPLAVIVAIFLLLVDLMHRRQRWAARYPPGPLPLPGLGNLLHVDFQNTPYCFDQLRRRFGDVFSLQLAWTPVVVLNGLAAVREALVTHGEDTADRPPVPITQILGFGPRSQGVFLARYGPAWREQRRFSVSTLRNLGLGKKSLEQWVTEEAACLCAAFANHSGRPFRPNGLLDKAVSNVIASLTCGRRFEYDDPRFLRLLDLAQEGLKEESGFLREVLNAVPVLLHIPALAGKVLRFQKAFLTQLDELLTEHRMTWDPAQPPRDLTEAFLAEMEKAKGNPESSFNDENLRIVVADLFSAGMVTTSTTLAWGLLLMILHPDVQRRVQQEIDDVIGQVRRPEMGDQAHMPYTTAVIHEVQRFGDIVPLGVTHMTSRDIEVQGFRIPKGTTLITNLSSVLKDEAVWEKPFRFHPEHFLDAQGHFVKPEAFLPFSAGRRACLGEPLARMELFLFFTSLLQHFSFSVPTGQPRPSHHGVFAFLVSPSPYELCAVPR
# Outline: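 Biochemical fluorescence assay, insect-cell-derived enzyme. Read at 1 h; inhibition taken from loss of signal against acetonitrile. Screened at 10 uM in duplicate, with concentration series for actives.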
compound,measurement,setting,value
CCCCC(CC)COC(=O)c1ccc(C(=O)OCC(CC)CCCC)c(C(=O)OCC(CC)CCCC)c1 (stereo not drawn),outcome,[1],inactive
same,outcome,[2],inactive
same,outcome,[3],inactive
Nc1ccc(Cc2ccc(N)cc2)cc1,outcome,[1],inactive
same,outcome,[2],inactive
same,AC50,[4],0.719 µM (active)
Cc1cccc(N)c1N,outcome,[1],inactive
same,outcome,[2],inactive
same,outcome,[3],inactive
same,outcome,[5],inactive
same,AC50,[6],6.94 µM (active)
c1ccc2c(c1)-c1cccc3cccc-2c13,AC50,[1],32.2 µM (active)
same,outcome,[2],inactive
same,AC50,[3],29.5 µM (active)
same,AC50,[6],7.21 µM (active)
Nc1ccc(Cl)cc1N,outcome,[1],inactive
same,outcome,[2],inactive
same,outcome,[3],inactive
same,AC50,[6],7.31 µM (active)
Cc1cc(N=Nc2ccccc2C)ccc1N,AC50,[1],29.2 µM (active)
same,AC50,[2],29.2 µM (active)
same,outcome,[5],inactive
same,AC50,[4],1.71 µM (active)
same,AC50,[6],0.858 µM (active)
same,AC50,[7],4.5 µM (active)
CC(C)(OOC(C)(C)c1ccccc1)c1ccccc1,AC50,[1],30.2 µM (active)
same,AC50,[2],16.4 µM (active)
same,outcome,[5],inactive
O=C(Nc1ccccc1)c1ccccc1I,outcome,[1],inactive
same,outcome,[2],inactive
same,outcome,[6],inactive
same,outcome,[8],inactive
Oc1ccc2ccc3cccc4ccc1c2c34,AC50,[1],36.1 µM (active)
same,AC50,[2],6.09 µM (active)
same,AC50,[3],30.4 µM (active)
same,AC50,[6],0.275 µM (active)
same,AC50,[7],2.53 µM (active)
same,AC50,[8],6.74 µM (active)
CO[C@@H]1[C@H](OC(=O)NC(=O)CCl)CC[C@]2(CO2)[C@H]1[C@@]1(C)O[C@@H]1CC=C(C)C,AC50,[1],2.58 µM (active)
same,AC50,[2],2.45 µM (active)
same,AC50,[8],2.38 µM (active)
CC(C)COC(=O)c1ccccc1C(=O)OCC(C)C,outcome,[1],inactive
same,AC50,[2],30.3 µM (active)
same,AC50,[6],7.52 µM (active)
CCOc1cccc(C2(N3CCN(c4ccccc4)CC3)CCC(C)CC2)c1 (stereo not drawn),outcome,[1],inactive
same,outcome,[2],inactive
same,outcome,[3],inactive
same,outcome,[6],inactive
CC(C)(C)C(O)(CCc1ccc(Cl)cc1)Cn1cncn1 (stereo not drawn),outcome,[1],inactive
same,outcome,[2],inactive
same,outcome,[3],inactive
same,outcome,[4],inactive
same,outcome,[6],inactive
same,AC50,[7],6 µM (active)
same,AC50,[8],5.27 µM (active)
CC(C)(O)c1cnn2c(-c3ccc(F)c(-c4c(F)cccc4C#N)c3)cnc2n1,AC50,[1],4.31 µM (active)
same,outcome,[2],inactive
same,outcome,[3],inactive
same,AC50,[7],2.24 µM (active)
O=C(N[C@H](c1ccccc1)[C@@H]1CN2CCC1CC2)c1c(Cl)ccc(C(F)(F)F)c1Cl,AC50,[1],20.2 µM (active)
same,AC50,[2],29.7 µM (active)
same,outcome,[3],inactive
same,outcome,[5],inactive
same,AC50,[9],3.5 µM (active)
same,outcome,[8],inactive
Nc1ccc([N+](=O)[O-])cc1,outcome,[1],inactive
same,outcome,[2],inactive
same,outcome,[3],inactive
same,AC50,[5],8.46 µM (active)
COP(=S)(OC)SCN1C(=O)c2ccccc2C1=O,outcome,[1],inactive
same,outcome,[2],inactive
same,AC50,[4],0.766 µM (active)
same,AC50,[6],3.71 µM (active)
same,AC50,[9],6.97 µM (active)
same,AC50,[7],4.74 µM (active)
[Cl-].[Cl-].[Hg+2],outcome,[1],inactive
same,AC50,[2],22.7 µM (active)
same,AC50,[5],14.8 µM (active)
same,AC50,[4],9.16 µM (active)
same,AC50,[6],0.998 µM (active)
same,AC50,[9],3.44 µM (active)
same,AC50,[7],3.68 µM (active)
same,AC50,[8],0.975 µM (active)
O=[N+]([O-])C(Br)(CO)CO,AC50,[1],27.6 µM (active)
same,AC50,[2],8.35 µM (active)
same,AC50,[3],30.6 µM (active)
same,outcome,[5],inactive
same,AC50,[6],3.15 µM (active)
same,outcome,[9],inactive
same,AC50,[7],3.26 µM (active)
same,outcome,[8],inactive
Nc1ccc(Oc2ccc(N)cc2)cc1,outcome,[1],inactive
same,outcome,[2],inactive
same,AC50,[4],2.57 µM (active)
same,outcome,[9],inactive
same,AC50,[8],7.04 µM (active)
OCCOCCO,outcome,[1],inactive
same,outcome,[2],inactive
same,outcome,[3],inactive
same,outcome,[8],inactive
CCCCCCCCn1sccc1=O,AC50,[1],13.4 µM (active)
same,AC50,[2],1.76 µM (active)
same,AC50,[5],4.74 µM (active)
same,AC50,[4],0.975 µM (active)
same,AC50,[6],5.97 µM (active)
same,AC50,[9],7.91 µM (active)
same,AC50,[7],7.51 µM (active)
same,AC50,[8],8.75 µM (active)
CN(C)C(=O)Nc1ccc(Cl)cc1,outcome,[1],inactive
same,AC50,[2],20 µM (active)
same,outcome,[3],inactive
same,AC50,[6],6.62 µM (active)
CCCCOC(=O)c1ccccc1C(=O)OCc1ccccc1,AC50,[1],20 µM (active)
same,AC50,[2],20 µM (active)
same,AC50,[6],6.71 µM (active)
Nc1ccc(N=Nc2ccccc2)cc1,outcome,[1],inactive
same,outcome,[2],inactive
same,outcome,[5],inactive
same,AC50,[4],0.261 µM (active)
same,outcome,[6],inactive
same,outcome,[9],inactive
same,AC50,[7],7.26 µM (active)
CCC12COCN1COC2,outcome,[1],inactive
same,outcome,[2],inactive
same,outcome,[3],inactive
same,AC50,[7],3.73 µM (active)
CCOC(=O)[C@]1(c2ccccc2)Oc2ccccc2[C@@H]1N,outcome,[1],inactive
same,AC50,[2],31.3 µM (active)
same,outcome,[5],inactive
same,AC50,[4],0.269 µM (active)
same,AC50,[6],5.07 µM (active)
same,AC50,[9],1.3 µM (active)
same,AC50,[7],5.79 µM (active)
same,AC50,[8],6.56 µM (active)
N#CC(Br)(Br)C(N)=O,outcome,[1],inactive
same,outcome,[2],inactive
same,outcome,[3],inactive
same,outcome,[6],inactive
same,outcome,[8],inactive
ClCCOCCCl,outcome,[1],inactive
same,outcome,[2],inactive
same,outcome,[3],inactive
same,AC50,[7],15 µM (active)

# — PubChem BioAssay (EPA / NIEHS)
